Whole data set: some 9,900 sequences, median “r (bound/input frequency ratio)” near 0.7, cut for the highest 2% near 6.5. Only a selection was taken, and the highest values are over-represented in it overall.
B1: ENSMUSG00000042529.499|Kcnj12 (ssRNA)
RNA: GGGAGUUCUACAGUCCGACGAUCGCUUCGAUAUCCGCAUGCUACUGGACCAUGUACAGGGCUCCCUGGGGCUUGUCCUCAGGGGCAGAGAAGGACAUGGUGGCAGCAGCACUGAGAACAGGAGCAUGGCCUCUCUCAGACCCCAGGGCAGUCAUUCAGUCUUUUCCAUGGACACUCCCCACCGCUCCACAUACUGCCUCCGCCUCAUUCUUGGGCUCUUCCUGCCUUGCUGUCUUUCCUUCCACACAGAAGCACCAAGCAUCAUCCAUUCCCAUAGGCAAGCCCAGGGCACUCCCAGAGCUCCCUCUUGCGGUCGCACUAGUGUGGAAUUCUCGGGUGUCAAGG
B2: ENSMUSG00000061578.701|Ksr2 (ssRNA)
RNA: GGGAGUUCUACAGUCCGACGAUCGCUUCGAUAUCCGCAUGCUAUACUCCCAGAUCUGGGGUGAUCUCUUGAGGUGCCUUCCUGUAGUCUCUUGUGUCAUCUUCUUCUAAGACCACUAAUAACACCGCCUUUCUCCUUGAUCCGGGCCUCAGACCUCUUCAGAGAUUCUUUCUCUGAAUGUACGUGGGGGACUCCAACAGAUGUUGGGAGAAGACUCAAUAUGAGCAUACGGGGUCAUUGUUCAAUCCUGUAUCAAGACCUUGGAGUUGUCUAAGGCUGUGGGUUUUAAAUACCUGCUGCAGGCCUCUUGCGGUCGCACUAGUGUGGAAUUCUCGGGUGUCAAGG
B3: ENSMUSG00000032194.16|Kank2 (ssRNA)
RNA: GGGAGUUCUACAGUCCGACGAUCGCUUCGAUAUCCGCAUGCUACAGCCACAAGCCACGCAUCAAACCGUCCCUCCUCCAUCCCUCUGUCCCAUUCUGCCUCGGCAUUCCUCAGCCCCUGAACUUCCCUGAGGGAGCCCUGACAUCUACCAGGCUCAAGCUCCUGGAAGCCUUUCCCAGCACCCUGGGUUCAAAGCCAGAAAGCCAAGCUACAUUCUCCUCCCAGUUGGCACCAGUUGACAACGCCUUGGGUGUGGGUUUCUUGUAAAGAACAUAGAGAACAAUCAGCCGGCAAUUAUGGGAGGCUCUUGCGGUCGCACUAGUGUGGAAUUCUCGGGUGUCAAGG
B4: ENSMUSG00000034801.130|Sos2 (ssRNA)
RNA: GGGAGUUCUACAGUCCGACGAUCGCUUCGAUAUCCGCAUGCUAGGCACUGAGAGGAGCCAGCGCUCGAGGGCGUUCUCACGCCUGACUGAUAGAUACCUUUUUAGGGUGAUGAACUUACACAGAUGCAGAAGAUAUGGGGUGGUGGUCCUGGGUUUUAACCCUCUGACCGUCUUCUAGCUUCUAAUUUUGUUUGGUUUUUACAUCUAGGAGACUUAGGAAUAAUACCCACUGUUCUUAAACUCUUUGAGACCAUGUCUUAAAUGUCAGUAUUUGCUGCUGAAGACAAAAACGGAAAAUAGAAUCUCUUGCGGUCGCACUAGUGUGGAAUUCUCGGGUGUCAAGG
B5: ENSMUSG00000031028.491|Tub (ssRNA)
RNA: GGGAGUUCUACAGUCCGACGAUCGCUUCGAUAUCCGCAUGCUACACCCUUUUAAAUGAACAUGGGGUGGUGAUGGUGCCUUAACAAUCUUGACACUAAGGUGAAGCAAGCAAGUAAGGUGUGUGCCUCUGGGAAGACAGGAGUCGGAAGCCAAGGUGUGUGGCAACAGUCUGGAAGAGAGCUUUUGGUAAUCAUACCGUCUUCAGUGACAAGGCAACAAUGCUGUAAAGUGGGUUUGUUUGGUUUUGUUUUUUCUUUCUCUUUUAUGGAAAUGGCAGGUCUAUUUGCCUCAAACGUUAUGUAGCUCUUGCGGUCGCACUAGUGUGGAAUUCUCGGGUGUCAAGG
B6: ENSMUSG00000028439.155|Fam219a (ssRNA)
RNA: GGGAGUUCUACAGUCCGACGAUCGCUUCGAUAUCCGCAUGCUAGCCAUUUCACCCUAGCUCAAAGUCCAGGAGCCAGGCUUCCAGAAAGGCUCUUCAAGAGCAAGCUUAAGGAAAUACAGUGAGCCAAGUGGCUGUAUGAUAUGGUAUGGUAUGGUAUGGUAUGGUAUGGUAUGGUAUGCACAUGUGUGUGCAUGUGUGUGUGCCUGUGUGUGUGCGUGUGCGUGUGUGUAUGUGUGUGCGUGUGUGUGUGUGUGUGUUGUACCCGAGUGUGUGUUGAGCCUAUCUGUCCAGGGAACCAGAUUCUCUUGCGGUCGCACUAGUGUGGAAUUCUCGGGUGUCAAGG
B7: ENSMUSG00000028439.153|Fam219a (ssRNA)
RNA: GGGAGUUCUACAGUCCGACGAUCGCUUCGAUAUCCGCAUGCUACUGUGCCCCAUUGCCAUUUCACCCUAGCUCAAAGUCCAGGAGCCAGGCUUCCAGAAAGGCUCUUCAAGAGCAAGCUUAAGGAAAUACAGUGAGCCAAGUGGCUGUAUGAUAUGGUAUGGUAUGGUAUGGUAUGGUAUGGUAUGGUAUGCACAUGUGUGUGCAUGUGUGUGUGCCUGUGUGUGUGCGUGUGCGUGUGUGUAUGUGUGUGCGUGUGUGUGUGUGUGUGUUGUACCCGAGUGUGUGUUGAGCCUAUCUGUCCACUCUUGCGGUCGCACUAGUGUGGAAUUCUCGGGUGUCAAGG
B8: ENSMUSG00000028439.154|Fam219a (ssRNA)
RNA: GGGAGUUCUACAGUCCGACGAUCGCUUCGAUAUCCGCAUGCUACCCAUUGCCAUUUCACCCUAGCUCAAAGUCCAGGAGCCAGGCUUCCAGAAAGGCUCUUCAAGAGCAAGCUUAAGGAAAUACAGUGAGCCAAGUGGCUGUAUGAUAUGGUAUGGUAUGGUAUGGUAUGGUAUGGUAUGGUAUGCACAUGUGUGUGCAUGUGUGUGUGCCUGUGUGUGUGCGUGUGCGUGUGUGUAUGUGUGUGCGUGUGUGUGUGUGUGUGUUGUACCCGAGUGUGUGUUGAGCCUAUCUGUCCAGGGAACCUCUUGCGGUCGCACUAGUGUGGAAUUCUCGGGUGUCAAGG
B9: ENSMUSG00000058297.516|Spock2|37:41 (ssRNA)
RNA: GGGAGUUCUACAGUCCGACGAUCGCUUCGAUAUCCGCAUGCUAAUCUUACCCCCAGUGUUCCACAGGAGUCGUGACCACCACACAUGGGUGGGCACAGGUCUGCCUUGCUCCAGCCCCCUCCCUUGGUUUCUGUUGGUACCCAUUUGGCUUUUAUCUGCUUUCUGCUUCACCACUAAGUGCGUAGGUGGGGUCUUUUGAUAUCGGCUCCCCAAAGCCCAAGCCCACAGCCCUAGGAGAGAACCAGGGGCCCAUCUUUGACACCUGGGCCAUCACGAGCCCUCCCGCCUGCAGUUGUCCUAGGGCUCUUGCGGUCGCACUAGUGUGGAAUUCUCGGGUGUCAAGG

What follows are binders tested against TDP-43 (Homo sapiens, UniProt Q13148 1-414) (assay: RNA Bind-n-Seq with designed 260-mer pool; 25 mM Tris-HCl, 150 mM KCl, 3 mM MgCl2, BSA (printed 500 mg/mL), 20 units/mL SUPERase IN; pH not stated; 500 nM RNA pool, 1 h, 4 C; TDP-43 5, 50, 500 nM; high values mean tight binding). Conditions: protein: recombinant; tags: SBP (GST cleaved off with PreScission; pGEX-GST-SBP).
TDP-43, sequence (Q13148 whole entry): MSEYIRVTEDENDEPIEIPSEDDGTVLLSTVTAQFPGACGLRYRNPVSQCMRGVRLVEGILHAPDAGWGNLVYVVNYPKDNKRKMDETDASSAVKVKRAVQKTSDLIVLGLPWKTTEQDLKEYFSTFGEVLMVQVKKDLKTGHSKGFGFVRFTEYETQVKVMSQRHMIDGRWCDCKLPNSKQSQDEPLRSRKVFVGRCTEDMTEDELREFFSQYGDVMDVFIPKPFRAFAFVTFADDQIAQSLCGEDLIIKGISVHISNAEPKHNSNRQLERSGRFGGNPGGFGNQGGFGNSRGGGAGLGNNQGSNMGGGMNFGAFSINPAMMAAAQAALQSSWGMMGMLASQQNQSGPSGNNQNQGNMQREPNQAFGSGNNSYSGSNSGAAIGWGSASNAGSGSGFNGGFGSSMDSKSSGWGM
In short: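 Duplicate measurements used two independent batches of recombinant SBP-tagged TDP-43, which was captured on streptavidin beads at 5, 50 or 500 nM. The beads were incubated with 500 nM of an in vitro-transcribed 260-nt 3′ UTR oligo pool for 1 h at 4 °C in 25 mM Tris-HCl, 150 mM KCl, 3 mM MgCl2, BSA and SUPERase IN. After washing, biotin elution, reverse transcription, PCR amplification and sequencing, binding was expressed as R: each oligo's normalized read abundance in the bound sample over its abundance in input.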
B1 was tested, and the binding signal was 1.51 R (bound/input frequency ratio). In the case of B2, the binding signal is reported as 0.292 R (bound/input frequency ratio). B3 was tested, and the binding signal was 1.15 R (bound/input frequency ratio). For B4, the binding signal was 0.376 R (bound/input frequency ratio). For B5, the binding signal was 1.97 R (bound/input frequency ratio). In the case of B6, the binding signal is reported as 7.8 R (bound/input frequency ratio). With B7 the binding signal was 6.09 R (bound/input frequency ratio). For B8, the binding signal was 7.96 R (bound/input frequency ratio). With B9 the binding signal was 0.797 R (bound/input frequency ratio).

Reference: paper PMC12864922, “TDP-43 directly inhibits mRNA accumulation in neurites through modulation of mRNA stability”
